Results: PubChem BioAssay (NCATS)
Several values for one entry are separate records, joined by “and”; a condition that tells them apart may be missing. Equal values may be shown once. Results filed as inconclusive are left out. Activity calls are given as the source filed them. Unless noted, the call rests on the fitted dose curve; in most records, active means well fitted curve in the direction sought with a large enough effect; inconclusive means small, poorly fitted or top-dose-only effect, or another doubt; inactive means no such curve, though single readings can be large; an effect the other way counts as inactive or inconclusive.

Assays:
[1] = qHTS assay for small molecule agonists of the antioxidant response element (ARE) signaling pathway measured by Nrf2-dependant transcriptional activity - cell viability counter screen (AID 720653; active means well fitted curve in the direction sought with a large enough effect in the repeat runs; an effect the other way counts as inactive or inconclusive; further: on the % scale 0 is the no-effect control and ±100 the full control effect); conditions: ARE-bla HepG2 viability, CellTiter-Glo ATP luminescence, 16 h; stronger effect = lower value
Outline: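 ARE-bla HepG2 cells (2,000/well) rested 5 hrs at 37C/5% CO2, then exposed to compounds in DMSO for 16 hrs. Viability was read in the same wells as intracellular ATP by luminescence, 30 min at room temperature after reagent addition.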

[2] = qHTS Assay for Identifying Gametocytocidal Compounds (AID 743244); further: potency means the concentration at half of the fitted maximal effect;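 on max response: on the % scale 0 is the no-effect control and ±100 the full control effect; actives lower the fluorescent signal which means gametocytes are killed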; conditions: P. falciparum 3D7 stage III-V gametocytes, alamarBlue, 72 h; max response: stronger effect = lower value
Outline: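 Using 20,000 stage III–V 3D7 gametocytes per well, compounds were incubated 72 h under 37 °C/5% CO2. Viability was then assessed by 24 h alamarBlue reduction, measured fluorometrically at 525/598 nm.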

[3] = qHTS assay for cell viability of HEK293 cells (AID 743288); conditions: ATP luminescence (CellTiter-Glo), 18 h; max response: stronger effect = lower value; further: nearly all actives have a fitted effect of over 50% in size; further: potency means the concentration at half of the fitted maximal effect; on max response: on the % scale 0 is the no-effect control and ±100 the full control effect
Outline: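 HEK293, 18 h, 37 C, ATP luminescence. Cells at 2,000/well were allowed at least 5 h to settle before dosing; CellTiter-Glo developed 30 min at RT.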

[4] = qHTS assay for cell viability of the p53RE-bla HCT-116 cell line (AID 743292); conditions: p53RE-bla HCT-116 viability, ATP luminescence, 16 h; series mostly up to 95 µM; further: on the % scale 0 is the no-effect control and ±100 the full control effect; nearly all actives have a fitted effect of over 55% in size
Outline: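 CellSensor p53RE-bla HCT-116 cells (4,000/well) pre-incubated 5 h at 37 C, then exposed to compounds in DMSO for 16 h at 37 C. Viability read as ATP content by CellTiter-Glo luminescence after 30 min at room temperature.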

[5] = qHTS assay for small molecule antagonists of the retinoid-related orphan receptor gamma (ROR-gamma) signaling pathway - cell viability counter screen (AID 720652; active means well fitted curve in the direction sought with a large enough effect in the repeat runs; an effect the other way counts as inactive or inconclusive;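 further: compound exposure lasted 16 hr before ATP read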; further: potency means the concentration at half of the fitted maximal effect); conditions: RORgamma reporter cell line viability counter screen; series mostly up to 92.2 µM
Outline: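 Cytotoxicity counter screen: intracellular ATP (CellTiter-Glo luminescence) measured in the doxycycline-induced CHO RORE-luciferase reporter line after 16 hr compound exposure at 37 C, 5% CO2.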

[6] = biological target: T1, Hexokinase-4 (Homo sapiens) + Glucokinase regulatory protein (Homo sapiens) (UniProt P35557+Q14397); assay: qHTS assay for inhibitors of recombinant human GCK-GKRP interaction: Diaphorase-coupled assay (AID 743205); conditions: G6PDH/diaphorase resorufin fluorescence; series mostly up to 57.5 µM
T1 sequence (P35557 whole entry, looked up): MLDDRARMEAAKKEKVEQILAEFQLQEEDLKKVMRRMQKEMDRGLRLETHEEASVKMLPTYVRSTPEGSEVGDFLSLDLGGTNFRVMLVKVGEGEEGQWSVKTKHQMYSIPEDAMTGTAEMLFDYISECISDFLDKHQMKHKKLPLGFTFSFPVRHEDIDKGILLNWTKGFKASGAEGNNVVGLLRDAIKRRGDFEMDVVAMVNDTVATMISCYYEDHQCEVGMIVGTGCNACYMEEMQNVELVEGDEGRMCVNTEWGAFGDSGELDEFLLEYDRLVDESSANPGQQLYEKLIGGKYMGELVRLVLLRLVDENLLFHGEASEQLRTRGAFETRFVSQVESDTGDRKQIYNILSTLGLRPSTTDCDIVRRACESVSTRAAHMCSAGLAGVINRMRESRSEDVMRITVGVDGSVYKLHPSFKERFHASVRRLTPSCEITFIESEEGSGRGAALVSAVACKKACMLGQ
T1 sequence (Q14397 whole entry, looked up): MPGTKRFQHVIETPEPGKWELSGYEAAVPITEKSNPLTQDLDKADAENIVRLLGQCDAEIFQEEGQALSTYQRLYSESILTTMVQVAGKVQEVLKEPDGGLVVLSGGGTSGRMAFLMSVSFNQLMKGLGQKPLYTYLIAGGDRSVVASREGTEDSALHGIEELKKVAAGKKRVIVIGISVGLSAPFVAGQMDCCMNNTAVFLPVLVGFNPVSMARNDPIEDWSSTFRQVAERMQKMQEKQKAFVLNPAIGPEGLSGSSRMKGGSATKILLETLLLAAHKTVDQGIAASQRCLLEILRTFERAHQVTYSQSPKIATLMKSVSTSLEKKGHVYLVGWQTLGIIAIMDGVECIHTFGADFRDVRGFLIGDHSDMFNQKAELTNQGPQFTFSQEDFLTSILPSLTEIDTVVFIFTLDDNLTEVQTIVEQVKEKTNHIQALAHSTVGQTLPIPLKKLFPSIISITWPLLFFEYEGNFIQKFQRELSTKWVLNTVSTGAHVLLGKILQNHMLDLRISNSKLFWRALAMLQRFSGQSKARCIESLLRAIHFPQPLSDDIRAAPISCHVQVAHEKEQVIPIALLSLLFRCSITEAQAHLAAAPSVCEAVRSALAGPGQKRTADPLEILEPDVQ
Outline: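 Signal derives from resorufin generated by diaphorase, linked to GCK turnover of glucose (5 mM) and ATP (0.4 mM). Enzyme complex was added after a 20-minute compound preincubation and monitored for 30 minutes.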

[7] = biological target: T1, Hexokinase-4 (Homo sapiens) + Glucokinase regulatory protein (Homo sapiens); assay: qHTS assay for inhibitors of recombinant human GCK-GKRP interaction: ADP-Glo assay (AID 743206); conditions: ADP-Glo luminescence, 60 min, 0% = vehicle-only wells with enzyme present; series mostly up to 76.9 µM;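 further: plate controls were DMSO plus enzyme for no effect and no enzyme for full effect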
Outline: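 Pin-transferred compounds meet a 15 nM GST-GCK/15 nM FLAG-GKRP/2 uM S6P mix (dispense concentrations). ATP is then added to 0.4 mM final with 5 mM glucose, and the reaction runs 60 min at room temperature. ADP is quantified luminescently.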

[8] = biological target: T1, Hexokinase-4 (Homo sapiens) + Glucokinase regulatory protein (Homo sapiens); assay: qHTS assay for inhibitors of recombinant human GCK-GKRP interaction: HTRF assay (AID 743207); conditions: recombinant GCK-GKRP HTRF binding, 60 min; series mostly up to 57.5 µM;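 further: 0% = DMSO with GCK present and -100% = DMSO wells lacking GCK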
Outline: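 Titration screening format: recombinant GST-GCK and FLAG-GKRP at 5 nM, S6P at 2 uM, labelled anti-tag antibodies, 60 min at RT, dual-wavelength HTRF readout.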

[9] = qHTS profiling for inhibitors of Plasmodium falciparum (3D7) proliferation (AID 743322);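 further: infected erythrocytes exposed to compound for 72 h before lysis; 100% = DMSO vehicle wells and 0% = 0.29 µM artemisinin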; conditions: P. falciparum 3D7 proliferation; at 28.7 µM (top of the series)
Outline: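 Parasite DNA was quantified by SYBR Green I fluorescence (ex 485, em 535 nm) after overnight lysis in saponin/Triton buffer at room temperature. Cultures at 0.3% parasitemia and 2.5% hematocrit were first exposed to compound for 72 h at 37 C; signals were normalised to artemisinin (0.29 uM) and vehicle wells.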

[10] = qHTS profiling for inhibitors of Plasmodium falciparum (DD2) proliferation (AID 743323; call rule not given here); conditions: lower = more inhibition; at 28.7 µM (top of the series)
Outline: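 P. falciparum Dd2-infected erythrocytes (0.3% parasitemia, 2.5% hematocrit) exposed 72 h at 37 C, 5% CO2. Lysis with SYBR Green, overnight at room temperature, fluorescence 485/535 nm; normalized to 0.29 uM artemisinin and DMSO.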

C[C@H]1C(=O)O[C@@H]2CCN3CC=C(COC(=O)[C@](C)(O)[C@]1(C)O)[C@H]23
max response [1]: -1.85% (inactive)
max response [2]: 14.3% (inactive)
max response [3]: -3.57% (inactive)
outcome [4]: inactive

O=C(CCl)c1ccc(Cl)cc1Cl
Potency [5]: 21.1 µM (active)
Potency [3]: 14.1 µM (active)

CCCCCCCCCCCC[N+](C)(C)CCOc1ccccc1
Potency [5]: 26.6 µM (active)
max response [1]: -6.97% (inactive)
Potency [2]: 8.91 µM (active)
outcome [4]: inactive

N#Cc1nn(-c2c(Cl)cc(C(F)(F)F)cc2Cl)c(N)c1S(=O)C(F)(F)F (stereo not drawn)
max response [1]: -35.8% (inactive)
max response [2]: 6.82% (inactive)
max response [3]: -24.4% (inactive)
outcome [4]: inactive

CNC(=O)Oc1cccc2ccccc12
Potency [5]: inactive
max response [1]: 6.76% (inactive) and -21.4% (inactive)
max response [3]: -4.95% (inactive) and -11.8% (inactive)
outcome [4]: inactive

Oc1c(Br)cc(Br)cc1Br
Potency [5]: inactive
max response [1]: -5.17% (inactive) and -2.6% (inactive)
max response [3]: -15.1% (inactive) and -2.12% (inactive)
outcome [4]: inactive

COC(=O)C1=CCCN(C)C1
outcome [6]: inactive
outcome [7]: inactive
outcome [8]: inactive
max response [2]: 7.57% (inactive) and 6.37% (inactive)

Cc1ccc(N=CN(C)C=Nc2ccc(C)cc2C)c(C)c1
max response [1]: -11.3% (inactive)
max response [2]: 9.43% (inactive)
max response [3]: -16.1% (inactive)
outcome [4]: inactive

COP(=S)(OC)Oc1ccc(Sc2ccc(OP(=S)(OC)OC)cc2)cc1
max response [1]: -17.2% (inactive)
max response [3]: -12.2% (inactive)
outcome [4]: inactive

NC(=O)CN1CCCC1=O
outcome [6]: inactive
outcome [7]: inactive
outcome [8]: inactive

O=c1n(Cl)c(=O)n(Cl)c(=O)n1Cl
max response [1]: -3.02% (inactive)
max response [3]: 2.76% (inactive)
outcome [4]: inactive

COCC(=O)N(c1c(C)cccc1C)C(C)C(=O)OC (stereo not drawn)
max response [1]: -4.71% (inactive)
max response [2]: -6.72% (inactive)
max response [3]: -7.89% (inactive)
outcome [4]: inactive

CCOC(=O)c1cncn1C(C)c1ccccc1 (stereo not drawn)
max response [2]: -8.82% (inactive)

C[C@@H]1C[C@@H]([C@H](O)CC2CC(=O)NC(=O)C2)C(=O)[C@@H](C)C1
Potency [5]: inactive
max response [1]: 15.1% (inactive) and 0.954% (inactive) and 3.58% (inactive)
Potency [3]: 0.126 µM (active)
outcome [4]: inactive
remaining parasite growth % (stronger effect = lower value) [9]: -0.0842%
activity, percent of control [10]: 0.342%

CCNc1nc(Cl)nc(NCC)n1
max response [1]: 2.17% (inactive)
max response [2]: 2.85% (inactive)
max response [3]: -8% (inactive)
outcome [4]: inactive

CCOP(=S)(OCC)O/N=C(\C#N)c1ccccc1
max response [1]: 4.22% (inactive)
max response [3]: -1.29% (inactive)
outcome [4]: inactive

CCC(=O)O[C@H]1CC[C@H]2[C@@H]3CCC4=CC(=O)CC[C@]4(C)[C@H]3CC[C@]12C
max response [1]: -2.38% (inactive)
max response [2]: 11.3% (inactive)
max response [3]: -26.1% (inactive)
outcome [4]: inactive

C=CCOC(Cn1ccnc1)c1ccc(Cl)cc1Cl (stereo not drawn)
max response [1]: -15.2% (inactive) and -7.32% (inactive)
max response [3]: -18.6% (inactive) and -17% (inactive)
outcome [4]: inactive

CC[n+]1c(-c2ccccc2)c2cc(N)ccc2c2ccc(N)cc21
Potency [5]: inactive
max response [1]: -16.8% (inactive)
Potency [2]: 1.41 µM (active) and 6.31 µM (active)
outcome [4]: inactive

CCCOC(=O)Cc1ccc(OCC(=O)N(CC)CC)c(OC)c1
max response [2]: -6.3% (inactive)

O=C(NC(=O)c1c(F)cccc1F)Nc1cc(Cl)c(OC(F)(F)C(F)C(F)(F)F)cc1Cl (stereo not drawn)
max response [1]: -21.7% (inactive)
max response [2]: 13.1% (inactive)
max response [3]: -27.8% (inactive)
outcome [4]: inactive

c1cc2c(c(N3CCNCC3)c1)OCCO2
max response [2]: -8.91% (inactive)

C[C@@H]1O[C@@H](O[C@@H]2C=C3CC[C@@H]4[C@H](CC[C@]5(C)[C@@H](c6ccc(=O)oc6)CC[C@]45O)[C@@]3(C)CC2)[C@H](O)[C@H](O)[C@H]1O
max response [2]: 11.2% (inactive)

CNC(C)Cc1ccccc1OC (stereo not drawn)
max response [2]: 0.178% (inactive)

C[C@]12C=CC(=O)C=C1CC[C@@H]1[C@@H]2CC[C@@]2(C)[C@H]1CC[C@]2(C)O
max response [2]: -4.85% (inactive)

C#C[C@]1(O)CC[C@H]2[C@@H]3CCC4=CC(=O)CCC4=C3C=C[C@@]21CC
max response [2]: -5.06% (inactive)

CN(C)CCc1c[nH]c2ccccc12
max response [2]: 16.8% (inactive)

NC(N)=N/N=C/c1c(Cl)cccc1Cl
Potency [2]: 3.55 µM (active)

CC(Cc1ccccc1)NCc1ccccc1Cl (stereo not drawn)
max response [2]: 9% (inactive)

CCCC[N+]1(C)[C@@H]2CC(OC(=O)[C@H](CO)c3ccccc3)C[C@H]1[C@@H]1O[C@@H]12 (stereo partly drawn)
max response [2]: 5.95% (inactive)

O=C(O)CCCCCCNC1c2ccccc2CCc2ccccc21
max response [2]: -6.01% (inactive)

COc1cccc2c1C(=O)c1c(O)c3c(c(O)c1C2=O)C[C@@](O)(C(=O)CO)C[C@@H]3O[C@H]1C[C@H](N)[C@H](O[C@@H]2CCCCO2)[C@H](C)O1
Potency [2]: 22.4 µM (active)

CC(C)NCC(O)c1ccc(N)c(C#N)c1 (stereo not drawn)
max response [2]: 9.7% (inactive)

COc1ccc(CN2CCNCC2)c(OC)c1OC
max response [2]: -9.77% (inactive)

CC(Cc1ccc2c(c1)OCO2)NO (stereo not drawn)
max response [2]: -6.74% (inactive)

CC(C)=CCN1CC[C@@]2(C)c3cc(O)ccc3C[C@@H]1[C@@H]2C
max response [2]: -13.8% (inactive)

CC[C@H](O)C(C[C@H](C)N(C)C)(c1ccccc1)c1ccccc1
max response [2]: -14.1% (inactive)

C[N+]1(CCC(C(N)=O)(c2ccccc2)c2ccccc2)CCCCC1
max response [2]: -5.02% (inactive)

CCCCCCCCCCCCCCCC[n+]1ccccc1
Potency [2]: 7.08 µM (active)

CCC(=O)OC1(c2ccccc2)CCN(C)CC1
max response [2]: -1.1% (inactive)

CC(C)(C)OC(=O)c1ncn2c1[C@@H]1CCCN1C(=O)c1c(Br)cccc1-2
max response [2]: 3.06% (inactive)

OC(O)C(Cl)(Cl)Cl
max response [2]: -5.08% (inactive)

O=C(O)Cc1ccccc1
max response [2]: -12.8% (inactive)

COc1ccc2c(C(=O)c3ccc(Cl)cc3)c(C)n(CC(=O)O)c2c1
max response [2]: 36.2% (inactive)

CNC(=O)NC(O)C(Cl)(Cl)Cl (stereo not drawn)
max response [2]: 8.2% (inactive)

COc1ccc(OC)c(CC(C)N)c1 (stereo not drawn)
max response [2]: -18.6% (inactive)

C[N+]1(C)[C@@H]2CC[C@H]1CC(OC(=O)C(CO)c1ccccc1)C2 (stereo partly drawn)
max response [2]: -7.22% (inactive) and -0.641% (inactive)

C[C@H](N)[C@H](O)c1ccc(O)c(O)c1
max response [2]: -0.0676% (inactive)

CCC1(c2cnc[nH]2)Cc2ccccc2C1
max response [2]: -21.2% (inactive)

Oc1ccc2[nH]cc(CCCCN3CC=C(c4ccccc4)CC3)c2c1
max response [2]: -6.56% (inactive)

CCCN(CCC)CCc1c[nH]c2ccccc12
max response [2]: -3.32% (inactive)

Cc1nnc2n1-c1sc(CCc3ccc(CC(C)C)cc3)cc1C(c1ccccc1Cl)=NC2C (stereo not drawn)
max response [2]: -7.02% (inactive)

Cc1c(C)c2c(c(C)c1OC(=O)CCC(=O)OCCO)CC[C@@](C)(CCC[C@H](C)CCC[C@H](C)CCCC(C)C)O2
max response [2]: -0.873% (inactive)

CC[C@H]1CN2CCc3cc(OC)c(OC)cc3[C@@H]2C[C@@H]1C[C@H]1NCCc2cc(OC)c(OC)cc21
Potency [2]: 1.41 µM (active)

O=C(N[C@H]1N=C(c2ccccc2F)c2cccc3c2N(CC3)C1=O)c1cc2ccccc2[nH]1
max response [2]: -4.83% (inactive)

CC(C(O)c1ccccc1)N(C)CCOC(c1ccccc1)c1ccccc1 (stereo not drawn)
Potency [2]: 5.01 µM (active)
